# According to PubChem BioAssay AID1063 (University of Pittsburgh Molecular Library Screening Center, 2008):
# The campaign covered roughly 200,000 compounds. About 18,000 (9%) were called active. Many of the other results were omitted from the sample, so actives are more common in it than they were. A number with no mark means an inactive call. Cut-off read from the data, not from the text of the source: active = inhibition above about 50%; inactive = the rest.
# Assay: antileishmanial activity against promastigotes – primary screen (AID 1063);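 note: promastigotes grown with compound for 44 hours at 28 °C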
# Conditions: Leishmania major promastigotes, resazurin fluorescence viability; at 10 µM; hits give high values
row,SMILES,inhibition
1,NC(=O)c1ccccc1N(Cc1ccccc1)S(=O)(=O)c1ccccc1,2.81%
2,CC(=O)Nc1ccc(Sc2ccccc2C(=O)N2CCCC2)cn1,-4.22%
3,Nc1[nH]c(=S)nc2nc(-c3ccccc3)c(-c3ccccc3)nc12,29.6%
4,c1ccc2[nH]c(NCCN3CCOCC3)nc2c1,0.2%
5,O=C(NCC1CCCO1)C1CCN(C2CCN(C(=O)C3CCCCC3)CC2)CC1 (centres undefined),-2.22%
6,CC(=O)c1ccc(N2CCN(S(=O)(=O)c3c(C)[nH]c(=O)[nH]c3=O)CC2)cc1,-5.88%
7,N#CCSc1nc2ccccc2c(=O)n1-c1ccccc1,4.35%
8,CCOC(=O)c1cnc(-n2nc(C)cc2C)nc1NNc1cc(C)nc(-c2ccccc2)n1,100% (active)
9,COCCCNC(=O)C1CCC(CNS(=O)(=O)c2ccc(OC)cc2)CC1 (centres undefined),-4.6%
10,CS(=O)(=O)N(CC(=O)NCc1ccco1)c1ccc2c(c1)OCO2,7.89%
11,COc1ccc(OC)c(S(=O)(=O)Nc2cccc(-c3ccc4nncn4n3)c2)c1,-2.67%
12,Cc1noc(COc2ccccc2OCC(O)CNC(C)(C)C)n1 (centres undefined),5.97%
13,Cc1nc(NCCN)c(C#N)c2c1COC(C)(C)C2,-6.15%
14,COc1ccc2nc(Nc3nc4ccc(NC(C)=O)cc4s3)sc2c1,6.91%
15,COc1cccc(-c2ccc(SCC(=O)N3CCN(c4ccccc4)CC3)nn2)c1,4.58%
16,N#C/C(=C1\CCCN1)c1nc(-c2ccccc2)cs1,4.05%
17,Cc1cccc(OCC(O)Cn2c(=N)n(CCN3CCOCC3)c3ccccc32)c1 (centres undefined),10.1%
18,O=C1OCC2=C1C(c1ccccc1)CC(=O)N2c1cccc(F)c1 (centres undefined),7.11%
19,O=C(Nc1ccccc1C(=O)N1CCOCC1)c1ccc(Cl)cc1,1.24%
20,Cc1cccn2c(CN(C)C3CCCc4ccccc43)c(C(=O)N3CCOCC3)nc12 (centres undefined),7.87%
21,COc1ccc(NS(=O)(=O)c2cc(NC(=O)/C=C/c3cc(OC)c(OC)c(OC)c3)ccc2N2CCCCC2)cc1,61.7% (active)
22,CC(C)Oc1ccccc1C(=O)NC(CO)C(=O)O (centres undefined),-2.66%
23,Cc1cccc(-n2c(=O)c3c(C)c(C)sc3n(CC(N)=O)c2=O)c1,4.25%
24,CNC(=S)N/N=C/c1ccc(N2CCOCC2)s1,90.2% (active)

row,SMILES,inhibition
1,CCN1/C(=C/c2ccc3ccc(C)cc3[n+]2CC)Sc2ccccc21,100% (active)
2,Cc1cccc(NC(=S)NCCc2ccc(F)cc2)c1C,28.5%
3,O=C(COC(=O)c1ccco1)NCc1ccc(Cl)cc1,-4.2%
4,CCOc1ccc(Nc2oc(Cc3ccccc3)nc2C#N)cc1,99.7% (active)
5,O=C(O)/C=C/c1cn(Cc2ccccc2)nc1-c1cccs1,-1.31%
6,O=C(NCc1cccs1)C1CCN(S(=O)(=O)c2ccc(Cl)cc2)CC1,-6.16%
7,COC(=O)c1ccc(NC(=O)CSc2nnc(-c3ccncc3)n2C)cc1,5.08%
8,Cc1ncoc1C(=O)N1CCCC(C(=O)c2ccc3c4c(cccc24)CC3)C1 (centres undefined),5.73%
9,O=C(O)CCCCOn1ccnc1,-5.36%
10,O=C(NCCCN1CCOCC1)c1cc2c(s1)CCC2,79% (active)
11,O=C(NC(=S)Nc1ccc(S(=O)(=O)N2CCOCC2)cc1)c1ccccc1[N+](=O)[O-],5.68%
12,Cc1oc2c(c1C(=O)N1CCOCC1)C(=O)c1ccccc1C2=O,99.7% (active)
13,O=C(/C=C/c1ccccc1)N/C(=C/c1ccccc1)C(=O)Nc1ccccc1O,5.36%
14,CN(C)c1ccc(/C=N/N(Cc2ccccc2)c2ccccc2)cc1,3.58%
15,C=CCC(C(=O)c1ccccc1)[N+](C)(C)CC=C (centres undefined),-3.06%
16,O=C(O)CCCc1ccccc1,-5.59%
17,O=C(Cc1ccc(Cl)cc1)NCc1nc(-c2ccccc2)no1,-1.26%
18,N=c1c2c(-c3ccccc3)c(-c3ccccc3)n(Cc3ccccc3)c2ncn1CCCO,100% (active)
19,CCc1ccccc1NC(=O)CN(C)C(=O)COc1ccc(C)nc1[N+](=O)[O-],57.1% (active)
20,Oc1ccc(CNc2ccccc2O)cc1,98.9% (active)
21,Cc1ccccc1NC(=S)N(CCCN1CCOCC1)Cc1cccs1,61.8% (active)
22,Cc1ccc(C(=O)N2CCCCCC2)cc1Br,1.69%
23,C=CCN(CC=C)CCOc1ccccc1[N+](=O)[O-],12.2%
24,CCC(=O)Nc1ccc2nc(C)n(Cc3ccccc3Cl)c(=O)c2c1,4.75%

row,SMILES,inhibition
1,CC(C)c1nc2sc3c(c2c(=O)n1N)CC(C)(C)OC3,-0.56%
2,Cn1c(=O)c2c(nc(NCCc3ccccc3)n2Cc2ccccc2)n(C)c1=O,15.1%
3,Cc1ccc(S(=O)(=O)N(Cc2ccc(Cl)cc2)c2ccccc2C(=O)NCc2cccnc2)cc1,93.2% (active)
4,CCn1c(COc2c(C)cccc2C)nnc1SCc1nc2ccccc2c(=O)[nH]1,4.15%
5,Cc1ccc(OCCCC(=O)NC(C)c2ccccc2)c(C)c1 (centres undefined),11.7%
6,CCCCOc1ccc(C(=O)NCc2ccco2)cc1,-3.02%
7,CS(=O)(=O)N(CC(=O)N1CCN(Cc2ccccc2)CC1)c1ccc2c(c1)OCCO2,-0.45%
8,CC(=O)c1ccc(NC(=S)NC(=O)CC(C)C)cc1,-4.65%
9,CCOc1ccc(Br)cc1S(=O)(=O)N1CCC(C(=O)O)CC1,-5.93%
10,COc1cc(C(=S)N2CCOCC2)ccc1O,-5.63%
11,Cc1[nH]c2ccccc2c1C(=O)CSCC(=O)O,13.6%
12,CCN(CCn1cccn1)C(=O)CC1C(=O)NCCN1Cc1cccc(OC)c1OC (centres undefined),5.31%
13,CC(CCc1ccccc1)NCC(O)c1cccc([N+](=O)[O-])c1 (centres undefined),59.5% (active)
14,COCCCNC(=O)Cn1c(=O)n(Cc2ccccc2Cl)c(=O)c2cc(OC)c(OC)cc21,-3.45%
15,O=C(OCC(=O)c1cccs1)c1ccc([N+](=O)[O-])o1,13.5%
16,CC(C)OC(=O)Cn1nc(C(F)(F)F)c2c1CCCC2,-5.66%
17,CCCCOc1ccc(-c2nnc(-c3ccco3)o2)cc1,-7.38%
18,COc1ccc(OC)c(CNC(=O)c2cc(=O)[nH]c3ccc(S(=O)(=O)N4CCCC4)cc23)c1,-4.76%
19,CC1(C)CC(=O)CC2(C1)NCC(c1ccccc1Cl)c1c2[nH]c2ccccc12 (centres undefined),53.5% (active)
20,COC(=O)c1ccccc1NC(=O)CN(Cc1ccc(Cl)cc1)S(C)(=O)=O,36.9%
21,CC1(C)CC(=O)C(C2c3ccccc3S(=O)(=O)c3ccccc32)C(=O)C1,-3.12%
22,C=CCc1cccc2cc(C(=O)Nc3ccc(NC(C)=O)cc3)c(=O)oc12,-6.83%
23,CC(C)(C)c1ccc(C(=O)CSc2ncn[nH]2)cc1,-1.37%
24,O=C(NNC(=S)NCc1ccco1)C(c1ccccc1)c1ccccc1,45.2%

row,SMILES,inhibition
1,CCOC(=O)c1ccc(NNC(C)=O)c([N+](=O)[O-])c1,-5.16%
2,CCOc1ccc(-n2cnnn2)cc1S(=O)(=O)N1CCC(C)CC1C (centres undefined),-5.29%
3,Cc1cc(C)c2[nH]c(=O)c(C(c3nnnn3Cc3ccc4c(c3)OCO4)N3CCCC3)cc2c1 (centres undefined),27.4%
4,CCOC(=O)N1CCN(C(=O)c2cc3c(-c4ccc(Cl)cc4)nn(C)c3s2)CC1,10.6%
5,O=C(CN1CCN(Cc2ccc(F)cc2Cl)C1=O)NCc1cccs1,-13%
6,O=C(CN1CCOCC1)Nc1c(Cl)cc(Cl)cc1Cl,-3.49%
7,CCOCCCNCc1cc(Br)ccc1OCC,13.3%
8,Cc1coc(C)c1C(=O)CC1(O)C(=O)N(C)c2ccc(Cl)cc21 (centres undefined),1.6%
9,CN(C)c1nc(-c2cccnc2)nc(-c2ccc(Cl)cc2)c1C#N,8.3%
10,CCc1ccc(CNC(=O)C2CCCN(c3nc4ccccc4o3)C2)cc1 (centres undefined),0.6%
11,Cc1ccccc1OCC(O)CN1CCN(c2ccccn2)CC1 (centres undefined),3.89%
12,O=S(=O)(c1ccc(OCC(O)CN2CCN(c3ccccc3Cl)CC2)cc1)N1CCOCC1 (centres undefined),68.2% (active)
13,Clc1cccc(CN2COc3c(cc(Cl)c4cccnc34)C2)c1,101% (active)
14,COC(=O)CSc1nccc(-c2cccs2)n1,1.92%
15,COc1ccc(-c2cc(C(F)(F)F)nc(S(C)(=O)=O)n2)cc1OC,71.7% (active)
16,COc1cc(OC)cc(-c2nnc(N(C)C(=O)c3ccncc3)s2)c1,-3.83%
17,Cc1cc(NC(=O)CSc2nnc(Nc3ccccc3F)s2)no1,0.51%
18,COCCOC(=O)C1=C(C)N=c2s/c(=C\c3cccs3)c(=O)n2C1c1cccs1 (centres undefined),7.92%
19,Cc1nc2ccccc2c(C)c1C(=O)c1ccc(F)cc1,-3.66%
20,c1ccc2c(c1)CSc1sccc1C2=C1CCNCC1,58.3% (active)
21,Cc1cc(N2CCOCC2)nc2ccc(NC(=S)N3CCN(Cc4ccccc4)CC3)cc12,36.5%
22,C/C(=N/O)c1ccc(N2C(=O)C3C4C=CC(C3C2=O)C2C3C(=O)N(c5ccc(/C(C)=N/O)cc5)C(=O)C3C42)cc1 (centres undefined),-0.53%
